Measurements as given in PubChem BioAssay (EPA / NIEHS).
Activity calls are given as the source filed them. How the source made its calls: active means hit-call score of the fitted dose curve at least 0.9, where 1 is the maximum; inactive means score below 0.9.

Each molecule was assayed on Interleukin-8 (IL8), CXCL8 (gene 3576) (assay: BSK_CASM3C_IL8: BioMAP Diversity Plus: CASM3C Assay for Interleukin-8 (IL8) Biomarker Activity (AID 2283042;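 further: IL-8 protein level quantified by ELISA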)). Settings: primary human coronary artery smooth muscle cells; actives raise or lower the signal.
In the case of `Cc1c(COC(=O)[C@@H]2[C@H](/C=C(\Cl)C(F)(F)F)C2(C)C)cccc1-c1ccccc1`, the outcome is reported as “inactive”. In the case of `O=c1n(Cl)c(=O)n(Cl)c(=O)n1Cl`, the outcome is reported as “inactive”. With `CC1(C)CCC(=Cc2ccc(Cl)cc2)C1(O)Cn1cncn1` (stereo unspecified) the outcome was “inactive”. With `COC(=O)N(C(=O)N1CO[C@@]2(C(=O)OC)Cc3cc(Cl)ccc3C2=N1)c1ccc(OC(F)(F)F)cc1` the outcome was “inactive”. For `CC1(C)CON(Cc2ccccc2Cl)C1=O`, the outcome was “inactive”. `Cn1c(-c2ccccc2)cc(-c2ccccc2)[n+]1C` was tested, and the outcome was “inactive”. For `COC(=O)NC(=S)Nc1ccccc1NC(=S)NC(=O)OC`, the outcome was “inactive”. `N#CN=C1SCCN1Cc1ccc(Cl)nc1` was tested, and the outcome was “inactive”. For `CS(=O)(=O)c1cc(C(F)(F)F)ccc1C(=O)c1cnoc1C1CC1`, the outcome was “inactive”. In the case of `COP(=S)(OC)SCn1nnc2ccccc2c1=O`, the outcome is reported as “inactive”. In the case of `CCSC(=O)N1CCCCCC1`, the outcome is reported as “inactive”. With `O=C(O)c1c(Cl)ccc2cc(Cl)cnc12` the outcome was “inactive”. `CCCCOCN(C(=O)CCl)c1c(CC)cccc1CC` was tested, and the AC50 was 5.08 µM (active). For `CC(C)N1C(=O)c2ccccc2NS1(=O)=O`, the outcome was “inactive”. For `CCCCC(O)(Cn1cncn1)c1ccc(Cl)cc1Cl` (stereo unspecified), the outcome was “inactive”. For `COCC(C)N(C(=O)CCl)c1c(C)csc1C` (stereo unspecified), the outcome was “inactive”. `CC1(C)C(C=C(Cl)Cl)C1C(=O)OC(C#N)c1cccc(Oc2ccccc2)c1` (stereo unspecified) was tested, and the outcome was “inactive”. With `CCOP(=S)(OCC)Oc1nc(Cl)n(C(C)C)n1` the outcome was “inactive”. For `COP(=O)(OC)O/C(C)=C/C(=O)N(C)C`, the outcome was “inactive”. `CCN(CC)c1nc(C)cc(OP(=S)(OC)OC)n1` was tested, and the outcome was “inactive”. `Cc1cc(C)nc(Nc2ccccc2)n1` was tested, and the outcome was “inactive”. In the case of `O=P(O)(O)CCCl`, the outcome is reported as “inactive”. `CC(C)(C)C(=O)C(Oc1ccc(Cl)cc1)n1cncn1` (stereo unspecified) was tested, and the outcome was “inactive”. In the case of `C=C(C)CN(CC)c1c([N+](=O)[O-])cc(C(F)(F)F)cc1[N+](=O)[O-]`, the outcome is reported as “inactive”. In the case of `C=CCOC(=O)C(C)(C)OC(=O)c1cc(-n2c(=O)cc(C(F)(F)F)n(C)c2=O)ccc1Cl`, the outcome is reported as “inactive”. With `CCN(CC)C(=O)C(C)Oc1cccc2ccccc12` (stereo unspecified) the outcome was “inactive”. In the case of `COCc1cnc(C2=NC(C)(C(C)C)C(=O)N2)c(C(=O)O)c1` (stereo unspecified), the outcome is reported as “inactive”. With `O=C1C2CC=CCC2C(=O)N1SC(Cl)(Cl)Cl` (stereo unspecified) the AC50 was 31.7 µM (active). `CCCC(=NOCC)C1=C(O)CC(CC(C)SCC)CC1=O` (stereo unspecified) was tested, and the outcome was “inactive”. In the case of `CO/N=C(/C1=NOCCO1)c1ccccc1Oc1ncnc(Oc2ccccc2Cl)c1F`, the outcome is reported as “inactive”. With `CC(C)Oc1cccc(NC(=O)c2ccccc2C(F)(F)F)c1` the outcome was “inactive”. With `CC(C)C1(C)N=C(c2ncccc2C(=O)O)NC1=O` (stereo unspecified) the outcome was “inactive”. `COCC(=O)N(c1c(C)cccc1C)C(C)C(=O)OC` (stereo unspecified) was tested, and the outcome was “inactive”. For `CC(C)N1C(=O)N(c2ccccc2)CSC1=NC(C)(C)C`, the outcome was “inactive”. For `CCNP(=S)(OC)O/C(C)=C/C(=O)OC(C)C` (stereo unspecified), the outcome was “inactive”. `CNC(=O)Oc1cccc2ccccc12` was tested, and the outcome was “inactive”.
